Where “and” joins values, the source holds several entries; their conditions need not be identical. Equal entries are not always repeated. Records with an inconclusive call do not appear. Some compounds were tested as several samples or in several runs, with calls that do not always agree. Calls of active or inactive are those of the source. How the source made its calls, unless noted: active means hit-call score of the fitted dose curve at least 0.9, where 1 is the maximum; inactive means score below 0.9.
Key:
[1] = CCTE_Shafer_MEA_acute_spike_number: CCTE's Neural Acute Assay for Total Number of Spikes, Shafer Lab (AID 2284008);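 on AC50: curve fitted for decrease in spike count so AC50 reflects inhibitors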
Method in brief: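 Cortical neurons from rat, matured to DIV 13 or 15 on microelectrode arrays, are recorded at 37 C before and during 40-min exposure to 0.03-40 uM compound. Wells need >/= 10 active electrodes.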

[2] = CCTE_Shafer_MEA_acute_firing_rate_mean: CCTE's Neural Acute Assay for Mean Firing Rate, Shafer Lab (AID 2284009);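 further: analyzed for loss of signal so actives lower firing rate relative to DMSO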
Method in brief: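 Read-out: well-mean spike rate (spikes/recording length/electrodes), % change from 40 min pre-dose baseline to 40 min with compound. Rat cortical cultures, DIV 13 or 15, 37 C; 0.03-40 uM; DMSO as negative control.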

[3] = CCTE_Harrill_HTTr_Apoptosis_MCF7: CCTE's 6-hour Apoptosis Assessment for the High-Throughput Transcriptomics (HTTr) Platform, in MCF-7 cells cultured in DMEM + 10% fetal bovine serum, Harrill Lab (AID 2284011)
Method in brief: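 Cells are dosed with test chemicals at eight concentrations and imaged 6 hours later for caspase-3/7 activity using a green fluorogenic detection reagent. Activity is fitted in both directions against DMSO controls.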

[4] = CCTE_Shafer_MEA_acute_burst_number: CCTE's Neural Acute Assay for Single-Electrode Bursts, Shafer Lab (AID 2284013)
Method in brief: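 Rat cortical cultures, DIV 13/15; 40 min baseline, then 40 min with compound 0.03-40 uM, 37 C. Spikes: 300-5000 Hz band-pass, threshold 8x rms noise. Readout = % change in single-electrode bursts vs baseline, loss-of-signal fit.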

[5] = CCTE_Shafer_MEA_acute_burst_duration_mean: CCTE's Neural Acute Assay for Mean Burst Duration, Shafer Lab (AID 2284014);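 further: hits are decreases in mean burst duration relative to DMSO controls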
Method in brief: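 Primary rat cortical neurons on 16-electrode MEA wells, treated on DIV 13 or 15 with compound (0.03-40 uM; ≥3 wells each). 40-min baseline and 40-min exposure recordings at 37 C; percent change in mean burst duration per well versus DMSO.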

[6] = CCTE_Shafer_MEA_acute_per_burst_spike_number_mean: CCTE's Neural Acute Assay for Average Number of Spikes Per Burst, Shafer Lab (AID 2284015);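 further: hits are decreases in mean spikes per burst versus baseline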
Method in brief: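 Read-out: percent change in mean spikes per burst, each well's post-exposure 40-min recording versus its own 40-min baseline. Rat cortical cultures, DIV 13 or 15, compounds 0.03-40 uM; DMSO is negative control, loss-of-signal fitting.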

[7] = CCTE_Shafer_MEA_acute_interburst_interval_mean: CCTE's Neural Acute Assay for Mean Interburst Interval, Shafer Lab (AID 2284016);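 further: percent change of mean interburst interval versus each well's own pre-dose baseline; curves fitted for decrease in interburst interval relative to DMSO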
Method in brief: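 Rat cortical cultures, DIV 13/15; 20 min equilibration, 40 min baseline, compound 0.03-40 uM, 40 min re-recording, 37 C. Spikes detected at 8x rms noise (300-5000 Hz band-pass). Endpoint: % change in interburst interval, fitted in loss direction vs DMSO.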

[8] = CCTE_Shafer_MEA_acute_burst_percentage_mean: CCTE's Neural Acute Assay for Percentage of Spikes in a Burst, Shafer Lab (AID 2284017);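 on AC50: curve fitted for loss of signal so potency reflects decreased burst percentage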
Method in brief: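 Rat cortical cultures, DIV 13/15, 37 C. Spikes detected at 8x rms noise (300-5000 Hz band-pass). Burst spikes/total spikes averaged across electrodes per well; % change post- vs pre-treatment (40 min each), loss-of-signal fit vs DMSO.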

[9] = CCTE_Simmons_MITO_basal_resp_rate: CCTE's HepG2 Seahorse XF Respirometric Screening Assay at Basal Respiratory State, Simmons Lab (AID 2284001); settings: actives raise or lower the signal
Method in brief: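 HepG2 cells were given test chemicals at 7 concentrations, 125 nM to 100 uM final, and oxygen consumption rate was read every 6 min (3 min mix, 3 min measure) over 72 min. Basal-phase OCR was fitted bidirectionally against DMSO.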

[10] = CCTE_Simmons_MITO_inhib_resp_rate: CCTE's HepG2 Seahorse XF Respirometric Screening Assay at Inhibited Respiratory State [full ETC block], Simmons Lab (AID 2284006); settings: actives raise or lower the signal
Method in brief: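 Compound injected onto HepG2 cells (125 nM–100 uM final, 7 points); FCCP then rotenone/antimycin A added. Oxygen consumption read every 6 min (3 min mix, 3 min measure) for 72 min. Inhibited-state OCR fitted against DMSO.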

[11] = CCTE_Harrill_HTTr_CellCount_MCF7: CCTE's Cell Proliferation Assessment for the High-Throughput Transcriptomics (HTTr) Platform, Harrill Lab (AID 2284012; active means hit-call score of the fitted dose curve at least 0.9, where 1 is the maximum;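 further: count of Hoechst-stained nuclei per well by high-content imaging in MCF-7 cells; cells exposed to compound for six hours; intended direction is loss of nuclei count meaning fewer cells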)
Method in brief: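 Chemicals in eight-point dilution series are added to MCF-7 cells for six hours, nuclei are stained with Hoechst and imaged, and per-well nuclei counts are fitted in both directions relative to DMSO controls.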

[12] = CCTE_Simmons_MITO_viability: CellTiter-Glo Viability Assessment for CCTE's HepG2 Seahorse XF Respirometric Screening Assay [post-hoc], Simmons Lab (AID 2284007; active means hit-call score of the fitted dose curve at least 0.9, where 1 is the maximum)
Method in brief: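 After the Seahorse oxygen-consumption sequence (basal, FCCP, rotenone/antimycin A; 72 min total), HepG2 viability was scored as ATP content by bioluminescence. Chemicals ran at seven concentrations up to 100 uM final for 90 min.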

Measured: AC50

CC(C)OC(=O)Nc1cccc(Cl)c1
active: [1] 10.2 µM | [8] 20 µM
inactive: [2] | [3] | [4] | [5] | [6] | [7]

OCCOc1ccccc1
inactive: [3]

Clc1ccccc1-c1nnc(-c2ccccc2Cl)nn1
not listed: [9] | [10] | [11] | [12]
inactive: all other assays above

CC(C)N(C(=O)COc1nnc(C(F)(F)F)s1)c1ccc(F)cc1
inactive: [2] | [3] | [4] | [5] | [6] | [7]
active: [1] 5.77 µM and 2.11 µM | [2] 5.77 µM | [6] 1360 nM | [7] 31.9 µM | [8] 30.6 µM and 15 µM

CC[C@H](C)[C@H]1O[C@]2(C=C[C@@H]1C)C[C@@H]1C[C@@H](C/C=C(\C)[C@@H](O[C@H]3C[C@H](OC)[C@@H](O[C@H]4C[C@H](OC)[C@@H](O)[C@H](C)O4)[C@H](C)O3)[C@@H](C)/C=C/C=C3\CO[C@@H]4[C@H](O)C(C)=C[C@@H](C(=O)O1)[C@]34O)O2 (tested in a mixture with another compound)
inactive: [10] | [3] | [11] | [7]
active: [9] 24.7 µM | [1] 0.0048 µM | [2] 0.00477 µM | [4] 7.21 nM | [5] 20.8 nM | [6] 5.76 nM | [8] 0.0165 µM

CCN(CC)C(=O)SCc1ccc(Cl)cc1
inactive: [3] | [11]

COP(=O)(OC)OC=C(Cl)Cl
inactive: [3]

CNC(=O)/C=C(\C)OP(=O)(OC)OC
not listed: [9] | [10] | [11] | [12]
inactive: all other assays above

CC1(C)C(C=C(Cl)Cl)C1C(=O)OC(C#N)c1ccc(F)c(Oc2ccccc2)c1 (stereo not given)
active: [1] 407 nM and 4.51 µM | [2] 450 nM and 4.51 µM | [4] 173 nM | [5] 1660 nM | [6] 574 nM | [8] 210 nM and 1.95 µM
inactive: [3] | [11] | [4] | [5] | [6] | [7]

O=C(O)COc1ccc(Cl)cc1Cl
inactive: [9] | [10] | [3] | [11]

O=C(Nc1ccccc1)Nc1cnns1
inactive: [3] | [11]

CN1CSC(=S)N(C)C1
inactive: [3] | [11]

CCOCN(C(=O)CCl)c1c(C)cccc1CC
inactive: [9] | [10] | [12] | [3] | [11]

COc1nn(CSP(=S)(OC)OC)c(=O)s1
inactive: [3] | [11]

CNC(=O)Oc1cccc(N=CN(C)C)c1
inactive: [3] | [11]

O=C(NC(=O)c1c(F)cccc1F)Nc1ccc(OC(F)(F)C(F)OC(F)(F)F)c(Cl)c1 (stereo not given)
inactive: [3] | [11]

CNC(=O)CSP(=S)(OC)OC
not listed: [9] | [10] | [12]
inactive: all other assays above
